Measured values reported in PubChem BioAssay (Tox21).
Inconclusive results are not listed. Calls of active or inactive are those of the source. Calls follow the shape of the dose curve; as a rule, active = well fitted inhibition curve with a large enough effect in the signal ratio in the repeat runs (not every such curve was filed as active); inconclusive = weak or mixed curves, or effect the other way; inactive = no such curve, though single readings can be large or run the other way; the % refers to the signal ratio.

These compounds were tested against Vitamin D3 receptor (Homo sapiens) (UniProt P11473) (assay: qHTS assay to identify small molecule antagonists of the vitamin D receptor (VDR) signaling pathway (AID 743223)). Details: VDR-UAS-bla HEK293T, beta-lactamase FRET ratio, 16 h; series mostly up to 61 µM; activity change, negative = inhibition: at the top concentration.
Sequence of Vitamin D3 receptor (Homo sapiens) (P11473 whole entry, looked up): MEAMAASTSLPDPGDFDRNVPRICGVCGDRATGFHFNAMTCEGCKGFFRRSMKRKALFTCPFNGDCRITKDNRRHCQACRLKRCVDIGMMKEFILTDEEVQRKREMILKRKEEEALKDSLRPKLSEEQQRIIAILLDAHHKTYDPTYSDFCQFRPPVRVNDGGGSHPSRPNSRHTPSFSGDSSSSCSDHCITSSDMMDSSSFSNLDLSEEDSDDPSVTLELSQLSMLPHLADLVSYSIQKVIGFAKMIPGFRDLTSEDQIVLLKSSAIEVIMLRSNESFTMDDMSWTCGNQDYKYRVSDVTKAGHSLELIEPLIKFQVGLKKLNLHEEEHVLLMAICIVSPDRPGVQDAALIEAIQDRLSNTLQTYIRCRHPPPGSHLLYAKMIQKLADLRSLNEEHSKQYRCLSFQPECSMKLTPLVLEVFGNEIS
How it was run: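 Beta-lactamase activity in VDR-bla cells is measured by FRET substrate fluorescence (2 h, room temperature) after cells spend 16 h at 37C with test compound and 3 nM final 1alpha,25-dihydroxyvitamin D3.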
% is scaled to controls: 0 for no effect and ±100 for the full control effect.

| SMILES | activity change, negative = inhibition |
| --- | --- |
| CC(=O)N1CCN(c2ccc(O)cc2)CC1 | 15.6% (inactive) |
| COc1ccc(OC)c(NC(=O)CC(C)=O)c1 | -5.17% (inactive) |
| CO/N=C(/C(=O)N[C@@H]1C(=O)N2C(C(=O)O)=C(Cn3nnc(C)n3)CS[C@H]12)c1csc(N)n1 | 3.3% (inactive) |
| C/C=C(\C)C(=O)OCC/C=C\CC | 2.45% (inactive) |
